# SMARCA2 activ: increases SMARCA2 function in MMTV reporter cells; MG213 cells, MMTV-luciferase reporter, dexamethasone, overnight; 370,000 compounds, 1% hits; activation, % at 9.1 µM; in the data active = activation above about 7.8%
# ssDAF-12 act: activates DAF-12 receptor from parasite S. stercoralis; HEK293 ssDAF-12/GRIP1 lit1-tk-luc reporter, luminescence; % of 3 µM dafachronic acid response; activation, % at 6.8 µM; 370,000 compounds, 1% hits; AID 652126;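 active = activation above the mean over all tested compounds plus 3 SD, cut at about 0.9% in these data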
# hgDAF-12 ag: hgDAF-12 agonism, primary luciferase screen; HEK293 GAL4-hgDAF12 UAS-luciferase reporter, agonist luminescence; normalized to butyrate control; activation, % at 6.8 µM; AID 687014; 370,000 compounds, 1.8% hits;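 active = activation above a cutoff set at the mean of all screened compounds plus 3 SD, cut at about 10% in these data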
# DAX1 inh-1: inhibitors of human orphan nuclear receptor DAX1 (NR0B1) | HEK293 Gal4-DAX1 luciferase reporter, luminescence | inhibition, % at 6.75 µM | 340,000 compounds, 0.99% hits;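 active = inhibition above the mean over all tested compounds plus 3 SD, cut at about 4.2% in these data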;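 also: inhibition shows as a rise in luminescence from relieved DAX1 repression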
# hcDAF-12 act: activators of H. contortus DAF-12 nuclear receptor; AID 652067; HEK293 hcDAF-12 lit1-tk-luc reporter, luminescence; 0% DMSO, 100% Δ7-dafachronic acid; activation, % at 6.8 µM; 370,000 compounds, 1.4% hits;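 active = activation above the mean of all tested compounds plus 3 SD, cut at about 5.5% in these data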
# DAX1 inh-2: DAX1 (NR0B1) inhibition, primary screen; 370,000 compounds, 1.1% hits; HEK293T StAR-luciferase reporter, SF-1/DAX-1 repression relief; AID 652010; inhibition, % at 6.8 µM;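 active = inhibition above the mean over all tested compounds plus 3 SD, cut at about 3.6% in these data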;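 also: higher inhibition means more luminescence from relief of DAX-1 repression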
# LXR ag: LXR-beta agonism as hcDAF-12 counter-screen | shares compounds with hcDAF-12 act | activation, % at 6.8 µM | 3,400 tested, under 10 active | AID 743027 | HEK293 Gal4-LXR tk-luc reporter, luminescence, 24 h; normalized: DMSO 0%, positive control 100%;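 active = mean percent activation of the reporter above a cutoff set as the average over tested compounds plus their standard deviation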
# Target sequence (P55055 whole entry, looked up, the tested form may be a part): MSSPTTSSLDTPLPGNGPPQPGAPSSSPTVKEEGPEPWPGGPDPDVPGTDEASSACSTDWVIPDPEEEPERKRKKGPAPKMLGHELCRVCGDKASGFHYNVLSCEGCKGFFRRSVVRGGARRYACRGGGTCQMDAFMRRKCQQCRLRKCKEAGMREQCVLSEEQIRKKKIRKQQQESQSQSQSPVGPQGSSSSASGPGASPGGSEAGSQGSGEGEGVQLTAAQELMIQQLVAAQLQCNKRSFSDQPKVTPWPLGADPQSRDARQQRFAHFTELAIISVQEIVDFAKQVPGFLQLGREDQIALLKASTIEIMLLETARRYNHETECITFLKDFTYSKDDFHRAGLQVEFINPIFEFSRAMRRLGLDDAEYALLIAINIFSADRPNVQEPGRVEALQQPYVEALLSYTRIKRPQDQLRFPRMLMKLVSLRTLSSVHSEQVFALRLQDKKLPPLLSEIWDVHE
# hcDAF12 conf: hcDAF-12 agonism, confirmation assay; shares compounds with hcDAF-12 act; activation, % at 6.8 µM; HEK293 hcDAF-12 lit1-tk-luc reporter, luminescence; % of Δ7-dafachronic acid response; 3,400 compounds, 61% hits; AID 743032;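 active = mean activation across triplicate tests above the threshold derived from the earlier primary screen, cut at about 5.5% in these data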
# Numbers stand for hits; 0 = inactive; - = no result given. In the library only some 4.8% were active in any assay of this set; here they are far more common.
SMILES,SMARCA2 activ,ssDAF-12 act,hgDAF-12 ag,DAX1 inh-1,hcDAF-12 act,DAX1 inh-2,LXR ag,hcDAF12 conf
CCOc1ncccc1-c1nc(-c2cccs2)no1,0,0,0,0,9.8,0,0,9.2
O=C(Nc1ccccc1)Nc1nnc(-c2cccs2)s1,0,0,0,0,6.6,0,0,0
CC(=O)Nc1cccc(NC(=O)c2cccc3cccnc23)c1,0,0,0,0,0,0,-,-
O=C(N/N=C/c1c[nH]c2ccccc12)c1cccc([N+](=O)[O-])c1,0,0,0,0,10,0,0,6.7
CCCCNC(=S)N(CCO)Cc1cc2cc3c(cc2[nH]c1=O)OCCO3,0,0,0,0,7.2,0,0,0
CCS/C(N)=N/N=C/c1cc(C)ccc1O,0,0,0,0,7.9,0,0,6.2
COc1cccc(CN(CCC(C)C)S(=O)(=O)c2cc(Br)ccc2Br)c1,0,0,0,0,0,0,-,-
COc1cccc(-c2cnc(C(O)c3cc(C)cc(C)c3)[nH]2)c1 (stereo not given),0,0,0,-,0,0,-,-
Cc1ccc(C(=O)N2CCN(c3ccc(N4CCOCC4)nn3)CC2)cc1,0,0,0,0,0,0,-,-
O=C(/C=C/c1ccccc1[N+](=O)[O-])Nc1cccc(S(=O)(=O)NC2=NCCCCC2)c1,0,0,0,0,0,0,-,-
CCS(=O)(=O)Nc1c(C(=O)O)[nH]c2ccccc12,0,0,0,0,7.6,0,0,0
Cc1[nH]c2ccccc2c1C1=NNC(=Nc2ccc(F)cc2)SC1,0,0,0,4.4,7.1,0,0,0
COC(=O)c1ccccc1NC(=O)CCc1ccccc1,0,0,0,0,0,0,-,-
COC(=O)c1cccc(NC(=O)c2cnoc2C)c1,0,0,0,0,0,0,-,-
Cc1noc(C)c1NC(=O)Nc1ccc2c(c1)C(=O)N([C@H](C)CO)C[C@H](C)[C@@H](CN(C)S(=O)(=O)c1cccs1)O2,0,0,0,0,0,0,-,-
Cc1nc2nc(-c3ccco3)nn2c(C)c1Cl,0,0,0,0,6.8,0,0,0
CN(C)S(=O)(=O)c1ccc(N2C(=O)CC2(/C=C/c2ccccc2)C(=O)NC2CCCC2)cc1 (stereo not given),0,0,0,0,0,0,-,-
CC(C)N(C1=CC(=O)OC12CCCCC2)C(C)C,0,0,0,0,0,0,-,-
CCc1nnc(NC(=O)c2ccc(S(C)(=O)=O)cc2)s1,0,0,0,0,0,0,-,-
Cc1ccsc1C(=O)OCC(=O)NC1CCCC1,0,0,0,0,0,0,-,-
COc1ccccc1NS(=O)(=O)c1ccccc1C#N,0,0,0,0,0,0,-,-
Cc1ccc(CCNC(=O)c2nnn(-c3cccc(C)c3)c2N)cc1,0,0,0,0,0,0,-,-
CC(=O)c1ccc(OCc2cc(C(=O)N(C)C3CCOC3)no2)cc1 (stereo not given),0,0,11,0,7.1,4.0,0,6.8
CN(CCC1CCOCC1)C(=O)CC1C(=O)NCCN1CC1CCCCC1 (stereo not given),0,0,0,0,0,0,-,-
COc1ccc(C(=O)Oc2c(CN3CCOCC3)cc(Cl)c3cccnc23)cc1,0,0,0,0,0,0,-,-
SMILES,SMARCA2 activ,ssDAF-12 act,hgDAF-12 ag,DAX1 inh-1,hcDAF-12 act,DAX1 inh-2,LXR ag,hcDAF12 conf
Cc1cccc(NC(=O)C2C(C(=O)O)C3C=CC2C32CC2)c1C (stereo not given),0,0,0,0,0,0,-,-
CC(=O)Nc1ccc2c(c1)Cc1ccc(Cl)cc1-2,0,0,0,0,0,0,-,-
Cc1ccc(Cl)c(OCC(=O)Nc2cccnc2)c1,0,0,0,0,0,0,-,-
S=c1nc(-c2ccc(Br)cc2)[nH]c2ccccc12,0,0,0,0,7.3,0,0,9.0
CC(=O)c1c(C)[nH]c(C(=O)OCC(=O)Nc2cc(Cl)ccc2[N+](=O)[O-])c1C,0,0,0,0,7.0,0,0,0
Fc1cccc(Cc2noc(CN3CCC(c4ccncc4)CC3)n2)c1,0,0,0,0,0,0,-,-
COc1ccc(-c2nc(C#N)c(NCc3ccc(F)cc3)o2)cc1OC,0,0,0,0,0,0,-,-
Cc1csc(NC(=O)c2cc3c(s2)CCCC3)n1,0,0,12,0,11,0,0,7.0
C=CCOc1ccc(C(c2c(C(=O)O)[nH]c3ccccc23)c2c(C(=O)O)[nH]c3ccccc23)cc1,0,0,0,0,7.5,0,0,7.6
Cc1ccc(-c2nc(NCc3cccnc3)c3ccccc3n2)cc1,0,0,0,0,6.8,0,0,0
O=C1C(=C(O)c2ccccc2)C(=O)c2ccccc21,0,2.1,0,0,7.0,0,0,0
CC(=O)n1nc(-c2ccc(Cl)cc2)nc1NCc1ccco1,0,0,0,0,0,0,-,-
CCOC(=O)CC1(NC(=O)C2CCC(=O)N(CCc3ccc(OC)cc3)C2)CCCCC1 (stereo not given),0,0,0,0,0,0,-,-
COc1ccccc1C(=O)N1CCN(C(=O)c2ccncc2)CC1,0,0,0,0,0,0,-,-
O=C(NCC1CCCO1)c1cc2cc(F)ccc2[nH]1 (stereo not given),0,0,0,0,7.1,0,0,0
O=C(N/N=C\c1cn(-c2ccccc2)nc1-c1ccccc1)c1ccc(Br)o1,0,0,0,0,9.4,0,0,0
CCCC(=O)Nc1c2c(nn1-c1cccc(C)c1C)CS(=O)(=O)C2,0,0,0,0,8.1,0,0,0
Cc1cccc(C(=O)NNC(=O)/C=C/C(=O)O)c1,0,0,0,0,8.6,0,0,0
O=C(CCN1CCN(c2ccccc2)CC1)Nc1cccc(Br)c1,0,0,0,0,6.8,0,0,0
CCCc1nnc(SCC(=O)N2CCCCC2C)n1CCCOC (stereo not given),0,0,0,0,0,0,-,-
O=C(Nc1ccsc1C(=O)O)c1cccc(Oc2ccccc2)c1,0,0,13,0,7.8,0,0,7.3
O=C(O)Cc1sc(Nc2ccccc2)nc1-c1cccs1,0,0,0,7.8,6.9,0,0,0
CC(c1ccccc1)C1OCC(C[N+]2(C)CCCCC2)O1 (stereo not given),0,0,0,0,0,0,-,-
NC(=O)c1ccccc1N/C=C/C(=O)c1ccc(Cl)cc1,0,0,0,0,6.7,0,0,0
Cc1ccc(-c2cc(-c3ccccc3)no2)cc1,0,1.8,13.6,0,13.6,3.7,0,14.5

# Assay outcomes as filed in PubChem BioAssay.
